Measurements as given in PubChem BioAssay (NCI).
The panel holds about 79,000 compounds, 15% with a hit somewhere; the sample as a whole holds those more often. Cut-off read from the data, not from the text of the source: active = growth inhibition above about 70%; inactive = the rest.

Assays:
[1] = NCI Yeast Anticancer Drug Screen. Data for the rad50 strain (AID 155);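 note: 0% = growth of vehicle-only cultures of the same strain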; details: S. cerevisiae rad50 strain growth inhibition; at 50.0 µM; hits give high values
Outline: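 Inhibition values express reduced yeast growth in compound-treated cultures relative to vehicle-treated controls.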

[2] = NCI Yeast Anticancer Drug Screen. Data for the mec2-1 strain (AID 157); details: S. cerevisiae mec2-1 strain, at 50.0 µM, hits give high values
Outline: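 Yeast mec2-1 mutant treated with compound. Readout: growth inhibition vs vehicle controls.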

[3] = NCI Yeast Anticancer Drug Screen. Data for the sgs1 mgt1 strain (AID 161);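 note: 0% = growth of cultures given vehicle only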; details: S. cerevisiae sgs1 mgt1 strain, at 50.0 µM, hits give high values
Outline: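 Inhibition of yeast growth, normalised to vehicle-treated controls, is reported for a strain bearing genetic alterations in DNA damage repair.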

[4] = NCI Yeast Anticancer Drug Screen. Data for the cln2 rad14 strain (AID 165);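 note: 0% = growth equal to vehicle treated cultures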; details: S. cerevisiae cln2 rad14 strain, at 50.0 µM, hits give high values
Outline: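 cln2 rad14 yeast strain; compound exposure; growth inhibition read vs vehicle controls.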

[5] = NCI Yeast Anticancer Drug Screen. Data for the bub3 strain (AID 167); details: S. cerevisiae bub3 mutant strain, at 50.0 µM, hits give high values
Outline: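 Steps: expose the mutant yeast strain to compound; grow alongside vehicle-treated cultures; measure growth; express inhibition against the vehicle cultures.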

[6] = NCI Yeast Anticancer Drug Screen. Data for the mlh1 rad18 strain (AID 175); details: S. cerevisiae mlh1 rad18 strain growth inhibition; at 50.0 µM; hits give high values
Outline: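 Yeast w/ defined DNA-repair lesions; compound exposure; growth vs vehicle controls → % inhibition.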

Measured: growth inhibition

CC(=O)OCC1OC(n2c(O)c(/C=C3\C=Nc4ccccc43)sc2=S)C(OC(C)=O)C(OC(C)=O)C1OC(C)=O (stereo not given)
inactive: [1] 20.4% | [2] -11.7% | [3] -15.4% | [4] 18.9% | [5] -3.5% | [6] 4.9%

COc1cccc(Nc2nc(N)nc(N)c2N)c1
inactive: [1] -4.2% | [2] -35.8% | [3] -6.3% | [4] 10.1% | [5] -19.6% | [6] 14%

CC(C)CCC(=O)C(C)C
inactive: [1] 19.7% | [2] -9.55% | [3] 13.2% | [4] 11.5% | [5] 10.8% | [6] 15.2%

O=C(OCc1ccccc1CN1CCCC1)c1ccc([N+](=O)[O-])cc1Cl
inactive: [1] -13% | [2] -15.8% | [3] -13.7% | [4] -52.7% | [5] -0.9% | [6] -54.8%

O=C(CSc1nnc(Cc2ccccc2)o1)Nc1cccc([N+](=O)[O-])c1
inactive: [1] 20.6% | [2] 5.1% | [3] 12.1% | [4] -10.3% | [5] -8.4% | [6] -17%

COC(=O)C(CSSCC(C(=O)NC(Cc1ccccc1)C(=O)NCC(=O)OC(C)(C)C)N1C(=O)CCC1=O)NC(=O)OCc1ccccc1 (stereo not given)
inactive: [1] -29.2% | [2] 11.4% | [3] -5.45% | [4] -45.4% | [5] -51.4% | [6] 18.9%

O=C1Cn2c(c3c(nc2=O)CCCC3)N1
inactive: [1] -31.1% | [2] -7.3% | [3] -10.3% | [4] -13.7% | [5] -7.95% | [6] 2.1%

O=C(CCCCCCC(=O)C[N+]12CCC(CC1)C(O)C2)C[N+]12CCC(CC1)C(O)C2 (stereo not given)
inactive: [1] 39.1% | [2] 4.2% | [3] 21.1% | [4] 0.5% | [5] 3.6% | [6] 15.6%

CC(N)C(c1ccccc1)c1ccccc1 (stereo not given)
inactive: [1] 19.5% | [2] 15.8% | [3] 7.15% | [4] 11.3% | [5] 33.6% | [6] 19.4%

Cc1ccc(NC(=O)NCc2ccncc2)cc1NC(=O)NCc1ccncc1
inactive: [1] 13% | [2] 15% | [3] 20.8% | [4] 20.2% | [5] 30.9% | [6] 24.8%

NS(=O)(=O)c1ccc(NC(=O)Nc2cccc(C(F)(F)F)c2)cc1
inactive: [1] 23.9% | [2] 2.55% | [3] 12.8% | [4] 12.3% | [5] 23.8% | [6] 9.85%

CN1C(=O)N(c2ccccc2)C2(CCN(CC3COc4ccccc4O3)CC2)C1=O (stereo not given)
inactive: [1] 4.05% | [2] -4.45% | [3] 21.6% | [4] 4.7% | [5] -6.9% | [6] 8.75%

CC1CCC(C)C(O)C1 (stereo not given)
inactive: [1] -21.9% | [2] -22.3% | [3] -19.1% | [4] 23.1% | [5] -27.8% | [6] 3.25%

Brc1cc(Br)c2c(c1)CN(C1CCCCC1)CO2 (tested in a mixture with another compound)
inactive: [1] -0.15% | [2] 3.85% | [3] -0.4% | [4] -18.9% | [5] -1.6% | [6] -7.45%

O=[N+]([O-])/C=C/c1cn(CCCCCn2cc(/C=C/[N+](=O)[O-])c3ccccc32)c2ccccc12
inactive: [1] -5.65% | [2] -8.65% | [3] -2.45% | [4] -7.65% | [5] 8.35% | [6] -9.8%

CCN(CC)CCn1c2c3ccccc3ccc2c2oc(=O)c3ccccc3c21
inactive: [1] -13.8% | [2] 6.6% | [3] -14.1% | [4] 19.4% | [5] -7.5% | [6] 7.8%

CC1(O)C2C3C(I)C4C5C3C1C5C42 (stereo not given)
inactive: [1] 22.6% | [2] 9.05% | [3] 10.1% | [4] 6.7% | [5] 10.3% | [6] 17.4%

COC(C)CC(=O)O (stereo not given)
inactive: [1] -25.8% | [2] -28.2% | [3] -37.2% | [4] -24.5% | [5] -13.2% | [6] -4.9%

c1ccc(N=C2SC(=NC3CCCCC3)N(C3CCCCC3)C2=Nc2ccccc2)cc1
inactive: [1] 3.35% | [2] -18.9% | [3] -0.05% | [4] 9.1% | [5] -4.9% | [6] -29.3%

CC(=O)Nc1cccc2c1C(=O)c1c(c(O)c3ccccc3c1O)C2=O
inactive: [1] 24.9% | [2] -9.85% | [3] -12.8% | [4] -9.3% | [5] -8.4% | [6] -1.85%
